Data on 40 molecules can be found in PubChem BioAssay (EPA / NIEHS).

Active and inactive are the calls of the source. Rule for the calls: active = hit-call score of the fitted dose curve at least 0.9, where 1 is the maximum; inactive = score below 0.9.

In general, AC50 refers to the midpoint of the concentration-response curve, whichever way the signal moves.

The nature of this assay: ATG_AP_2_CIS: Attagene CIS-FACTORIAL HepG2 Assay for human Activator Protein 2 (AP-2) (AID 2282932). The settings on record: HepG2 AP-2 cis-reporter, Attagene transcription factor profiling; actives raise or lower the signal. The procedure:
ATG_CIS is a cell-based, multiplexed-readout assay that uses HepG2, a human liver cell line, with measurements taken at 24 hours after chemical dosing in a 24-well plate.ATG_AP_2_CIS is one of 52 assay component(s) measured or calculated from the ATG_CIS assay. It is designed to make measurements of mRNA induction, a form of inducible reporter, as detected with fluorescence intensity signals by Reverse transcription polymerase chain reaction (RT-PCR) and Capillary electrophoresis technology.Data from the assay component ATG_AP_2_CIS was analyzed into 1 assay endpoint. This assay endpoint, ATG_AP_2_CIS, was analyzed with bidirectional fitting relative to DMSO as the negative control and baseline of activity. Using a type of inducible reporter, measures of mRNA for gain or loss-of-signal activity can be used to understand the reporter gene at the transcription factor-level as they relate to the gene TFAP2A and TFAP2B and TFAP2D. Furthermore, this assay endpoint can be referred to as a primary readout, because this assay has produced multiple assay endpoints where this one serves a reporter gene function. To generalize the intended target to other relatable targets, this assay endpoint is annotated to the dna binding intended target family, where the subfamily is basic helix-turn-helix leucine zipper.
Human liver HepG2 cells are transiently transfected with multiple reporter transcription units (MRTUs) in 6-well plates using FuGene 6 reagent (Roche; 3 ml FuGene/1 mg DNA). The MRTU constructs are regulated by a cis-regulating element (promoter). […] A major difference between the CIS and TRANS system is that in CIS activities of endogenous TFs are measured, whereas the TRANS assay evaluates changes in activities of exogenous, chimeric NR-Gal4 proteins. […] At the end of 24 hour incubation, total RNA was isolated using TriZol reagent (Invitrogen). The isolated RNA is then reverse-transcribed using oligo(dT) primer and Mo-MLV reverse transcriptase (Invitrogen) with DNAse I (Ambion) treatment for 30 min. The one-tenth of the produced cDNA was amplified by PCR using Taq DNA polymerase (Invitrogen) and two reporter sequence-specific primers. The PCR products were fluorescently labeled by primer extension with 6-arboxyfluorescein (6-FAM) 5'-labeled reporter sequence-specific primer (2 min at 95 C, 20 s at 68 C and 10 min at 72 C) and these products were digested with 5U of HpaI (New England Biolabs) for 2h at 37 C. The fragments were purified using Qiaquick PCR columns (Qiagen), analyzed on an ABI 3130xL genetic analyzer (Applied Biosystems) with peak positions identified by using a set of X-rhodamine (ROX)-labeled MapMarker1000 molecular weight standards (BioVentures). The raw capillary electrophoresis data was processed using Attagraph software (Attagene).
As for `[Cl-].[Cl-].[Hg+2]`, the call was inactive.
On the same count and under the same terms, with `CC(C)N(Cc1ccccc1)C(=O)C(C)(C)C` the entry was “inactive”; with `CC(O)CCO` (stereo not given), “inactive”; with `C[N+](C)(C)CC1CO1` (stereo not given), “inactive”.
On to `CCC12COCN1COC2`, for which the outcome was inactive.
Turning to `ClCCOCCCl`, the molecule was classed as inactive.
`Clc1ccc(Cl)c(Cl)c1`: the molecule was classed as inactive.
With `CN(C)C(=O)Nc1ccc(Cl)cc1`, the molecule was called inactive.
As for `c1ccc(C2CO2)cc1` (stereo not given), the molecule was called inactive.
Turning to `Nc1ccc(N=Nc2ccccc2)cc1`, the AC50 was 169 µM (active).
For the molecule `OCCCBr`, the molecule was called inactive.
Still for that read-out and setting: under `N#CC(Br)(Br)C(N)=O` stands “inactive”.
As for `c1ccc2c(c1)-c1cccc3cccc-2c13`, the molecule was called inactive.
Take `Nc1ccc(Cl)cc1N`: the result was inactive.
For the molecule `CCCSC(=O)N(CCC)CCC`, the molecule was called inactive.
The same measure, in the same setting: under `Cc1ccc([N+](=O)[O-])cc1` stands “inactive”; under `O=Cc1ccco1`, “inactive”.
Consider `Clc1ccc(C(c2ccc(Cl)cc2)C(Cl)(Cl)Cl)cc1`, for which the molecule was called inactive.
Take `CCNS(=O)(=O)C(F)(F)C(F)(F)C(F)(F)C(F)(F)C(F)(F)C(F)(F)C(F)(F)C(F)(F)F`: the result was inactive.
In the case of `c1ccc(NNc2ccccc2)cc1`, the molecule was classed as inactive.
Consider `CCN(CC)N=O`, for which the call was inactive.
Consider `COc1cc(C=O)cc2c1[C@H](COC(N)=O)[C@]1(OC(C)=O)ON2C[C@H]2[C@@H]1N2C(C)=O`, for which the AC50 is 33.4 µM (active).
Take `CCCCOC(=O)c1ccccc1C(=O)OCc1ccccc1`: the call was inactive.
As to `O=C(Nc1ccccc1)c1ccccc1I`, the result was inactive.
`Clc1ccccc1Cl`: the outcome was inactive.
For the molecule `CCC[CH2][Sn]([Cl])([CH2]CCC)[CH2]CCC`, the molecule was called inactive.
On to `Cc1ccc(N=C=O)cc1N=C=O`, for which the molecule was called inactive.
With `CCOc1cccc(C2(N3CCN(c4ccccc4)CC3)CCC(C)CC2)c1` (stereo not given), the outcome was inactive.
Same read-out and setting: under `O=C(Oc1ccc(Br)cc1)N1CCN2CCC1CC2` stands “inactive”.
Take `CCCCCCCCCCCCCN1CC(C)OC(C)C1` (stereo not given): the molecule was called inactive.
`O=C(O)C1C2CCC(O2)C1C(=O)O` (stereo not given): the molecule was classed as inactive.
Still for that read-out and setting: with `CC(C)(C)OOC(C)(C)CCC(C)(C)OOC(C)(C)C` the entry was “inactive”.
On to `COP(=S)(OC)SCN1C(=O)c2ccccc2C1=O`, for which the molecule was classed as inactive.
For the molecule `CCN(CC)CCO`, the result was inactive.
In the case of `ClC1=C(Cl)C2(Cl)C3C(Cl)C=CC3C1(Cl)C2(Cl)Cl` (stereo not given), the molecule was classed as inactive.
Still for that read-out and setting: with `COC(=O)c1ccccc1N` the entry was “inactive”; with `c1ccc2c(c1)oc1ccccc12`, “inactive”; with `Brc1ccc(Oc2ccccc2)cc1`, “inactive”.
In the case of `CNC(=O)Oc1cccc2c1OC(C)(C)C2`, the molecule was called inactive.
On the same count and under the same terms, under `[O-][Cl+]O` stands “inactive”.
